The test concerns NCI-H1944. The experiment in a line: normalised cell viability (NPI; 0 = phenylarsine oxide control, 1 = DMSO control) (fraction of DMSO control); NCI-H1944 is a non-small cell lung cancer line; higher = more viable cells (less compound toxicity). The note with it: 6 days.
Setting [1] is: glucocorticoid arm: hydrocortisone 2.75 uM co-treatment, compound 1 µM.
Setting [2] is: glucocorticoid arm: hydrocortisone 2.75 uM co-treatment, compound 5 µM.
Setting [3] is: glucocorticoid arm: hydrocortisone 2.75 uM pre-treated 2 days and continued, compound 1 µM.
Setting [4] is: glucocorticoid arm: hydrocortisone 2.75 uM pre-treated 2 days and continued, compound 5 µM.
The mark [5] stands for this setting: glucocorticoid arm: vehicle, compound 1 µM.
[6] abbreviates: glucocorticoid arm: vehicle, compound 5 µM.

Structures are written as SMILES. Counter-ions that a name gives are not always drawn. ± gives the standard deviation of the averaged measurements. Over roughly 1,900 compounds, “normalised cell viability (NPI; 0 = phenylarsine oxide control, 1 = DMSO control)” has its median near 1; the lowest 2% begin near 0.039. This is one part of a sample in which the lowest values are shown more often than they occur.

Data on 14 molecules can be found in the supplement of paper PMC8285479.
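Further: CTB read-out in 384-well plates, triplicate wells, NPI normalised per plate against 1 µM phenylarsine oxide (0) and 0.1% DMSO (1) controls.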

For the molecule `CC1=C(C(=O)OC2CCCCC2)C(c2ccc([N+](=O)[O-])cc2)C2=C(CC(C)(C)CC2=O)N1` (centres undefined), the normalised cell viability by setting is: under setting [1], 1.03 ± 0.025; under setting [2], 1.02 ± 0.023; under setting [3], 1.03 ± 0.015; under setting [4], 1.02 ± 0.026; under setting [5], 1.017 ± 0.0058; under setting [6], 1.003 ± 0.0058.
As for `C/C=C1\C(=O)C[C@H]2[C@@H]3CCC4=CC(=O)CC[C@]4(C)[C@H]3CC[C@]12C` [(Z)-Guggulsterone], the normalised cell viability under setting [1] stood at 0.9933 ± 0.0015; the normalised cell viability under setting [2] stood at 0.98 ± 0.031; the normalised cell viability under setting [3] is 0.994 ± 0.02; the normalised cell viability under setting [4] worked out at 0.964 ± 0.029; the normalised cell viability under setting [5] is 0.9953 ± 0.0035; the normalised cell viability under setting [6] was determined as 0.9887 ± 0.0091.
Consider `O=C(c1ccc(Cl)cc1)N1CCN(c2ccc([N+](=O)[O-])c3ncccc23)CC1`, for which the normalised cell viability is, setting by setting: under setting [1], 1.01 ± 0.013; under setting [2], 1.01 ± 0.027; under setting [3], 0.992 ± 0.014; under setting [4], 0.996 ± 0.014; under setting [5], 0.997 ± 0.015; under setting [6], 1 ± 0.021.
For `CN(C)C(=O)C(CCN1CCC(O)(c2ccc(Cl)cc2)CC1)(c1ccccc1)c1ccccc1` [Loperamide hydrochloride], the normalised cell viability runs as follows: under setting [1], 0.9953 ± 0.0042; under setting [2], 0.405 ± 0.032; under setting [3], 1.017 ± 0.0058; under setting [4], 0.87 ± 0.29; under setting [5], 1; under setting [6], 0.0171 ± 0.0045.
As to `O=C(CCCN1CCC(O)(c2ccc(Cl)cc2)CC1)c1ccc(F)cc1` [Haloperidol], the normalised cell viability reads like this: under setting [1], 0.996 ± 0.013; under setting [2], 0.93 ± 0.023; under setting [3], 1.01; under setting [4], 1.01 ± 0.025; under setting [5], 0.9843 ± 0.0035; under setting [6], 0.985 ± 0.002.
For the molecule `OC1(c2ccc(Cl)cc2)CCN(Cc2c[nH]c3ccccc23)CC1`, the normalised cell viability amounted to 0.972 ± 0.021 under setting [1]; 0.852 ± 0.052 under setting [2]; 1.003 ± 0.0061 under setting [3]; 1.04 ± 0.086 under setting [4]; 0.9753 ± 0.0065 under setting [5]; 0.988 ± 0.01 under setting [6].
As for `CN(C)C(=O)C(CCN1CCC(O)(c2ccc(Cl)cc2)CC1)(c1ccccc1)c1ccccc1` [Loperamide HCl], the normalised cell viability under setting [1] amounted to 1.02 ± 0.026; the normalised cell viability under setting [2] was 0.893 ± 0.035; the normalised cell viability under setting [3] amounted to 1.047 ± 0.0058; the normalised cell viability under setting [4] was 0.984 ± 0.012; the normalised cell viability under setting [5] is 1.017 ± 0.0058; the normalised cell viability under setting [6] worked out at 0.919 ± 0.0099.
Consider `Nc1nc2[nH]cnc2c(=S)[nH]1` [Thioguanine], for which the normalised cell viability stood at 0.931 ± 0.0046 under setting [1]; 0.423 ± 0.024 under setting [2]; 0.9813 ± 0.0011 under setting [3]; 0.754 ± 0.04 under setting [4]; 0.9133 ± 0.0051 under setting [5]; 0.119 ± 0.011 under setting [6].
As to `Cc1[nH]c2ccccc2c1CCNCc1ccc(/C=C/C(=O)NO)cc1` [Panobinostat (LBH589)], the normalised cell viability by setting is: under setting [1], 0.00703 ± 0.0011; under setting [2], 0.00134 ± 0.00097; under setting [3], 0.00592 ± 0.0022; under setting [4], 0.00214 ± 0.0018; under setting [5], 0.00625 ± 0.001; under setting [6], 9e-05 ± 0.00045.
As for `Cc1[nH]c2ccccc2c1C1=C(NCCc2ccc(F)cc2)C(=O)N(C)C1=O`, the normalised cell viability was found to be 0.964 ± 0.019 under setting [1]; 0.962 ± 0.053 under setting [2]; 0.988 ± 0.011 under setting [3]; 0.973 ± 0.021 under setting [4]; 0.977 ± 0.007 under setting [5]; 0.9803 ± 0.0047 under setting [6].
In the case of `CC(C)N(CCCNC(=O)Nc1ccc(C(C)(C)C)cc1)C[C@H]1O[C@@H](n2ccc3c(N)ncnc32)[C@H](O)[C@@H]1O`, the normalised cell viability under setting [1] was found to be 1.003 ± 0.0058; the normalised cell viability under setting [2] is 1.07 ± 0.025; the normalised cell viability under setting [3] turned out to be 0.984 ± 0.0053; the normalised cell viability under setting [4] worked out at 1.04 ± 0.01; the normalised cell viability under setting [5] came out at 1.002 ± 0.0068; the normalised cell viability under setting [6] was 1.002 ± 0.0076.
For the molecule `CCOC(=O)[C@]12CC1/C(=N\O)c1ccccc1O2` (some centres undefined), the normalised cell viability was determined as 1.017 ± 0.0058 under setting [1]; 1.01 ± 0.024 under setting [2]; 1.007 ± 0.0058 under setting [3]; 1.02 under setting [4]; 0.997 ± 0.013 under setting [5]; 1.002 ± 0.0068 under setting [6].
As for `C[N+](C)(C)CCO.[Br-]` [Choline bromide], the normalised cell viability under setting [1] is 1.017 ± 0.0058; the normalised cell viability under setting [2] came to 1 ± 0.019; the normalised cell viability under setting [3] was 1.017 ± 0.0058; the normalised cell viability under setting [4] came out at 1.02; the normalised cell viability under setting [5] was found to be 0.995 ± 0.0078; the normalised cell viability under setting [6] was found to be 0.998 ± 0.014.
`CC(C(=O)Nc1cccc(/N=C/c2c(O)ccc3ccccc23)c1)c1ccccc1` (centres undefined) [Salermide]: the normalised cell viability is, setting by setting: under setting [1], 0.999 ± 0.014; under setting [2], 1.01 ± 0.02; under setting [3], 0.9942 ± 0.0055; under setting [4], 1 ± 0.035; under setting [5], 0.9967 ± 0.0083; under setting [6], 1.002 ± 0.01.
